Assay outcomes (PubChem)
AmpC no deterg: inhibitors of E. coli AmpC beta-lactamase without detergent; AmpC nitrocefin hydrolysis, absorbance 480 nm, 0.0001% Triton; Potency, µM (highest dose often 57.1 µM), for inactives: at the highest dose activity change, negative = inhibition, most hits filed as inhibitors; P00811; hit rate 0.52% among 330,000;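 also: potency is read from the fitted curve at half-maximal effect; plate controls were no compound for no effect and no enzyme for full effect; nearly all actives have a fitted effect of over 20% in size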
Target sequence (P00811 whole entry, looked up): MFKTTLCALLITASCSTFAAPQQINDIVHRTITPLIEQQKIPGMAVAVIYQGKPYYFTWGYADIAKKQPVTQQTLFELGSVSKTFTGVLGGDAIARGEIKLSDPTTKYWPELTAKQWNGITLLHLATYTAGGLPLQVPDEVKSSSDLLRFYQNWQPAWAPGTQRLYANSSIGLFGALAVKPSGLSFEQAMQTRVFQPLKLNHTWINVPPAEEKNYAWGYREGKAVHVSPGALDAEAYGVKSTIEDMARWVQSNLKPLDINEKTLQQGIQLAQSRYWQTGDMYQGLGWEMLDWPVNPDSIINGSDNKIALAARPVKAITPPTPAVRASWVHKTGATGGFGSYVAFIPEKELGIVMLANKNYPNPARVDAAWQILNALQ
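AmpC (5.3 nM in the dispensed reagent) in 20 mM phosphate pH 7.0 with 0.01% (detergent screen) or 0.0001% Triton X-100 was preincubated with compounds for 15 min at room temperature. Nitrocefin was then added from an 800 uM solution, and hydrolysis was followed at 480 nm.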
AmpC inh detg: inhibitors of E. coli AmpC beta-lactamase with detergent; AmpC hydrolysis of nitrocefin, absorbance 480 nm, 0.01% Triton; Potency, µM (top dose mostly 114 µM), for the others: at the top dose activity change, negative = inhibition, hits mostly inhibitors; hit rate 0.041% among 370,000;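 also: potency is read from the fitted curve at half-maximal effect; 0% = no-compound wells and -100% = no-enzyme wells; nearly all actives have a fitted effect of over 25% in size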
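20 mM phosphate pH 7.0 + 0.01% (detergent screen) or 0.0001% Triton X-100; 5.3 nM AmpC reagent; cpd preinc 15 min RT; nitrocefin (800 uM stock) to start; A480 q20 s × 4 min; Activity was normalised to no-enzyme and no-compound control wells.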
FMDV inh: foot and mouth disease virus antiviral activity; FMDV antiviral cell-based qHTS; Potency, µM (doses to about 57.9 µM), without a hit: at the top dose activity change, negative = inhibition, most hits filed as inhibitors; hit rate 1.2% among 410,000; calls by dose curve; tested in HEK293T cells; also: read-out not given here; potency is read from the fitted curve at half-maximal effect; nearly all actives have a fitted effect of over 45% in size
HCMV inh: human cytomegalovirus inhibition; HFF cells, HCMV-luciferase reporter, 72 h; active compounds read low; activity change, negative = inhibition, % at 57.5 µM; hit rate 4.5% among 410,000; in the data active = activity change below about -60%; inconclusive = no clear call, values can overlap the other calls; inactive = above about -39%
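Human foreskin fibroblasts infected with luciferase-reporter HCMV at MOI 1 PFU/cell, compounds at two doses. Luciferase measured 72 h post infection; normalized to buffer-only basal and Salinomycin (10uM) controls.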
HCV inhibitor: blocks hepatitis C virus; Huh7.5.1 HCVcc-Cre infection, luciferase reporter, 44 h; Potency, µM (top dose mostly 41.8 µM), inactives show at the top dose activity change, negative = inhibition, actives largely listed as inhibitors; hit rate 3.4% among 340,000; AID 651820; also: potency is read from the fitted curve at half-maximal effect
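Antiviral activity was scored by luciferase reporter output from cells infected with HCVcc-Cre (~0.5 moi) in presence of compound, 44 h infection period, cells seeded 1,000/well 4 h prior.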
An asterisk follows results filed as active; ? = inconclusive; . = no result given; + = active, no number; [ ] = another dose, or the depositor's remark. Most compounds without a hit are left out; they make up all but 7.3% or so of the library. Unless noted, calls follow the shape of the dose curve; as a rule, active = well fitted curve in the direction sought with a large enough effect; inconclusive = small, poorly fitted or top-dose-only effect, or another doubt; inactive = no such curve, though single readings can be large; an effect the other way counts as inactive or inconclusive. Unless noted, % is scaled to controls: 0 for no effect and ±100 for the full control effect.

SMILES | AmpC no deterg | AmpC inh detg | FMDV inh | HCMV inh | HCV inhibitor
FC(F)(F)c1nc(-c2cccnc2)ncc1-c1nnnn1-c1ccccc1 | 14.3% | 2.0% | 0.0% | -25.7 | ?
CC(Oc1cccc(Br)c1)C(=O)NNC(=O)c1ccccn1 (stereo not drawn) | -19.1% | . | 0.0% | . | 5.01µM*
CCN1C(=O)CC(CC(=O)N2CCC(c3nc4ccc(F)cc4[nH]3)CC2)(c2ccccc2C)C1=O (stereo not drawn) | . | . | -11.1% | . | .
O=C(c1ccccc1)N1N=C(c2ccccc2)CC1c1ccccc1O (stereo not drawn) | ? | -2.9% | -18.2% | -61.5* | -11.9%
Cc1cc(-c2csc(Nc3ccccn3)n2)ccc1F | -47.5% | ? | -33.1% | 158.5 | 6.31µM*
COc1cc(NC(=S)NCCc2ccc(S(N)(=O)=O)cc2)c(OC)cc1Cl | -1.1%[2.29 µM] | 3.3% | 2.0% | -60.6* | -21.5%
COc1ccc2cc(C3=CCCC3(C)C(=O)O)ccc2c1 (stereo not drawn) | . | . | 21.4% | -18.8 | 18.7%
Cc1ccc(C(OC(=O)c2ccco2)C(=O)NC2CCCCC2)cc1 (stereo not drawn) | 27.8% | -7.7% | 14.9% | -98.0* | 0.5%
CC(C)(C)NC(=O)c1cccc(NC(=O)c2ccc3c(c2)C(=O)N(C(C)(C)C)C3=O)c1 | -8.5% | ? | 25.1µM* | 20.4 | ?
COc1ccc2c(c1)C(n1c(C)ccc1C)C(=O)N2Cc1ccc(C(F)(F)F)cc1 (stereo not drawn) | . | . | . | 14.4 | .
Cc1oc2ccc(O)c(CN(C)Cc3ccccc3)c2c1C(=O)Nc1cccc(C(F)(F)F)c1 | . | 8.0% | ? | -78.8* | .
CCc1nc(N=C(N)N)nc2ccccc12 | -32.2% | 2.8% | . | -82.0* | .
Cc1ccc(C2C(C#N)=C3N=C(N)c4ccccc4N3C3=C2C(=O)CCC3)cc1 (stereo not drawn) | -23.9% | -0.2% | 5.9% | -22.3 | ?
O=C(NCc1ccco1)c1cc(-c2ccccc2)nn1CC1CC(c2cccnc2)=NO1 (stereo not drawn) | . | . | 3.6% | 2.1 | -25.3%
CCCCOc1ncnc2c1[nH]c1ccc(OCC)cc12 | -21.2% | ? | 19.7% | -20.2 | 11.3%
COc1ccc(OCC(=O)Nc2ccc(C(=O)OCc3cc(=O)n4nc(C)sc4n3)cc2)cc1 | . | -2.0% | 10µM* | -28.4 | .
Nc1c(N(Cc2ccco2)C(=O)c2ccc(Br)cc2)c(=O)[nH]c(=O)n1Cc1ccccc1 | -27.7% | -1.4% | 13.7% | 84.9 | ?
CCOCc1c(C(=O)Nc2ccc3nc(N4CCOCC4)sc3c2)oc2ccccc12 | 138.8% | -3.6% | 20µM* | 43.6 | ?
COc1ccccc1CNC(=O)c1cccc(NC(=O)c2ccccc2)c1 | -9.2%[2.29 µM] | ? | -26.6% | ? | 14.1µM*
COc1ccc(CCNC(=O)COc2cc(O)c3c(c2)OC(C)(C)CC3=O)cc1 | -10.3% | ? | -16.1% | 0.0 | ?
O=C(NCCc1ccccc1)c1cc(-c2ccc(Cl)c(Cl)c2)on1 | . | 16.9% | -1.7% | 8.9 | .
COc1cc(=O)n2c(c1C(=O)NC(C)c1ccco1)CCN(CC=C(C)C)CC2 (stereo not drawn) | . | . | 9.1% | . | .
COc1ccc(S(=O)(=O)NC2CC2)cc1Cl | -4.3% | ? | 44.0% | 72.9 | -1.2%
O=C(CCN1CCC(c2ccc(Cl)s2)=N1)c1ccc(Cl)s1 | -18.3% | -4.0% | 9.9% | -11.9 | 9.8%
COc1ccc2cc(C(=O)N3CCN(c4ccccc4OC)CC3)[nH]c2c1 | 94.3% | ? | -1.9% | 2.3 | 6.3%
SMILES | AmpC no deterg | AmpC inh detg | FMDV inh | HCMV inh | HCV inhibitor
NC(=O)c1nn2c(C(F)(F)F)cc(-c3ccc(Br)cc3)nc2c1Cl | . | 7.4% | 1.3% | 31.3 | .
COc1ccc2c(c1)c1nc3n(c(=O)c1n2CC(=O)Nc1cc(C)[nH]n1)CCS3 | -24.1% | -1.0% | . | -84.9* | .
COc1cc(OC)cc(C(=O)NNC(=O)c2ccccn2)c1 | -10.8% | ? | -6.5% | -97.8* | ?
COc1ccc(NC(=O)Nc2ccc3c(c2)C(=O)N([C@@H](C)CO)C[C@@H](C)[C@@H](CN(C)S(=O)(=O)c2cn(C)cn2)O3)cc1 | 179.2% | . | 4.2% | 24.7 | 28.4%
COc1ccc(NC(=O)CSc2nc3nc(C)cc(C)n3n2)cc1OC | . | 10.0% | -8.7% | -4.3 | .
CCSc1nsc(NC(=O)Nc2ccccc2F)n1 | -37.7% | ? | -2.1% | 16.4 | ?
CC1=C(c2ccc(Cl)cc2)S(=O)(=O)N=C1N1CCC(C(=O)NCCc2ccco2)CC1 | . | 0.1% | -13.2% | -3.8 | .
COc1ccc(C(=O)Nc2ccccc2C(=O)NC(C(=O)NCc2ccco2)C(C)C)cc1 (stereo not drawn) | -2.8% | -14.5% | -6.4% | -19.5 | -20.4%
COc1ccc(Nc2nc(C(=O)N(CCO)Cc3ccccc3)cs2)cc1 | -2.0% | 2.0% | -1.6% | -10.2 | ?
C/C(=N/NC(=O)c1sc(NS(=O)(=O)c2ccccc2)nc1C)c1sc(N)nc1C | -19.8% | -11.4% | 3.2% | -15.9 | 8.5%
Cc1ccc(OCCN2C(=O)C(=O)c3cc(C)ccc32)cc1 | -3.4% | ? | -3.5% | -92.3* | ?
Cc1cc(C)n(-c2nc(NCCN(C)C)c3c4c(sc3n2)COC(C)(C)C4)n1 | 76.1% | 0.8% | -8.4% | ? | ?
CO[C@H]1C=CO[C@@]2(C)Oc3c(C)c(O)c4c(O)c(c5c(nc6cc(C)ccn65)c4c3C2=O)NC(=O)/C(C)=C\C=C[C@H](C)[C@H](O)[C@@H](C)[C@@H](O)[C@@H](C)[C@H](OC(C)=O)[C@@H]1C | . | . | -18.3% | . | .
CC(=O)c1c(C)[nH]c(C(=O)Nc2cccc(S(=O)(=O)N(C)c3ccccc3)c2)c1C | -34.3% | -5.3% | -10.2% | -3.0 | 25.1µM*
CCOC(=O)c1c(C)oc2nc(C)nc(NCc3ccc(OC)cc3)c12 | . | 4.6% | 7.2% | -1.2 | .
CC(=O)OC(C)(C)/C=C/C(=O)C(C)(O)C1[C@H](O)C[C@@]2(C)C3CC=C4C(CC[C@@H](O)C4(C)C)[C@]3(CO)C(=O)C[C@]12C (stereo partly drawn) | 12.6% | -10.0% | 17.8µM* | -101.3* | ?
CN(C)c1cccc(NC(=O)C2Cc3c(-c4ccccc4Oc4ccccc4)ccnc3O2)c1 (stereo not drawn) | . | . | -34.8% | -83.0* | .
CCOC(=O)C1CN(C(=O)OCC)CC1=NNC(N)=O (stereo not drawn) | . | . | -5.4% | 9.8 | .
